Experimental data from the supplement of paper PMC11732987, “Enantioselective OTUD7B fragment discovery through chemoproteomics screening and high-throughput optimisation” (Communications Chemistry, 2025).

How the values were obtained:
Assay in all cases: log2 ratio of Biotin-Ahx-Ub-VS probe labelling (fragment/DMSO); higher = less target engagement (more negative = stronger competition), active = hit call of the paper (q ≤ 0.05, log2 ratio ≤ -1)
Details in all cases: compound concentration: 200 uM; treatment time: 3 h
USP19 = biological target: T1, USP19 (UniProt O94966)
T1 sequence (whole entry): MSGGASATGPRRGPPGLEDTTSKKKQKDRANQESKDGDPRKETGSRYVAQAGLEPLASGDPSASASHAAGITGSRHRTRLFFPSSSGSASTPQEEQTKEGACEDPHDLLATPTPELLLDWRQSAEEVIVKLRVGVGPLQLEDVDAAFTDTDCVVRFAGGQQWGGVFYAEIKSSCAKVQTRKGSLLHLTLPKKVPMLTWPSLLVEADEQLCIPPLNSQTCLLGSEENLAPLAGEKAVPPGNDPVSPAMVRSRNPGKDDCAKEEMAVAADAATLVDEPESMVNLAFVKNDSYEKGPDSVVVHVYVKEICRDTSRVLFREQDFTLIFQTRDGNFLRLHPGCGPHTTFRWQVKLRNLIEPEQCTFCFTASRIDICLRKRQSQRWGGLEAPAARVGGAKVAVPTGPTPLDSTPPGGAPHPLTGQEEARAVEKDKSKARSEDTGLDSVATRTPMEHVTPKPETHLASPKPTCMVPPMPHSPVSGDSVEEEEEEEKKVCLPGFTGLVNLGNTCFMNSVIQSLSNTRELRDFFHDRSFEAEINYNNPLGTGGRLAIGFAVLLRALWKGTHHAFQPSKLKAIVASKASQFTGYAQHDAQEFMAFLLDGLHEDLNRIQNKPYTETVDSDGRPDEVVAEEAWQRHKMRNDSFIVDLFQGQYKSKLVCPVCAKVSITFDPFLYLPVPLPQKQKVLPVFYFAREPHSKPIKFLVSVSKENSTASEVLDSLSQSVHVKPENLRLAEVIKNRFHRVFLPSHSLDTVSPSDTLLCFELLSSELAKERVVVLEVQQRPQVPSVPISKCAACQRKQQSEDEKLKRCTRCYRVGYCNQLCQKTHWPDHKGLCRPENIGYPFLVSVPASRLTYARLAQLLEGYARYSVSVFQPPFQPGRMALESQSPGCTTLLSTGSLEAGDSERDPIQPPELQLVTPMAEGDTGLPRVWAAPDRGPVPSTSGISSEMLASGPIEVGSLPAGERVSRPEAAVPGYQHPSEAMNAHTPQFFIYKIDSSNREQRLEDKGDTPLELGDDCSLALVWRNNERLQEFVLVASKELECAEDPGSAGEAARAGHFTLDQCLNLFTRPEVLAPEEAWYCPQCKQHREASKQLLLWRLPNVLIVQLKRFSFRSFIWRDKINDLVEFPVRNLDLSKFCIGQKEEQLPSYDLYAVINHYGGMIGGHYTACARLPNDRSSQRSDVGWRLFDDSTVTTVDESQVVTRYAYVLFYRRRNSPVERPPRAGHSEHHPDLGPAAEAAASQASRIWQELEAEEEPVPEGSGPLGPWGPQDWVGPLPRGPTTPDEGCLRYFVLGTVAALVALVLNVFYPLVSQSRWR
In short: (§1)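 Using Biotin-Ahx-Ub-VS at 0.5 µM final for 1 h, DUBs were labelled in HEK293T lysate (495 µg per sample) that had first been treated in triplicate with fragment at 200 µM or vehicle for 3 h. NeutrAvidin enrichment, LysC and trypsin digestion and diaPASEF LC-MS/MS followed. Spectronaut label-free quantities were global-median-normalised. Values are average log2 fragment/vehicle ratios by unpaired t-test, using proteins with ≥2 unique peptides.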

USP22 = biological target: T2, USP22 (UniProt Q9UPT9)
T2 sequence (whole entry): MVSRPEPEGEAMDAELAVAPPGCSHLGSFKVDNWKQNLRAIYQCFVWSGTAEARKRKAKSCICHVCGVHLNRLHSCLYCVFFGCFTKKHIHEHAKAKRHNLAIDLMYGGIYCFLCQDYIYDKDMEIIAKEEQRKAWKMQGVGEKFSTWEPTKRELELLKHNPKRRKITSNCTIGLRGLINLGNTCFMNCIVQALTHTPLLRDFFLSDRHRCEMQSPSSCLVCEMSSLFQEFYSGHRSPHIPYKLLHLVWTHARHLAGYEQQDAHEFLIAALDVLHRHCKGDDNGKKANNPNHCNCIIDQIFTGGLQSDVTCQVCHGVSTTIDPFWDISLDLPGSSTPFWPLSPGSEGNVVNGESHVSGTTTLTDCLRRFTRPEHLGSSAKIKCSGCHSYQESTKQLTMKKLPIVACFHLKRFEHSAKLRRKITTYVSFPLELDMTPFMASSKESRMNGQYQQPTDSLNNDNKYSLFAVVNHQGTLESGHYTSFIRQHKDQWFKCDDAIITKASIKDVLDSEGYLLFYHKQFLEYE
In short: as §1

USP24 = USP24 (UniProt Q9UPU5)
In short: as §1

USP25 = biological target: T3, USP25 (UniProt Q9UHP3)
T3 sequence (whole entry): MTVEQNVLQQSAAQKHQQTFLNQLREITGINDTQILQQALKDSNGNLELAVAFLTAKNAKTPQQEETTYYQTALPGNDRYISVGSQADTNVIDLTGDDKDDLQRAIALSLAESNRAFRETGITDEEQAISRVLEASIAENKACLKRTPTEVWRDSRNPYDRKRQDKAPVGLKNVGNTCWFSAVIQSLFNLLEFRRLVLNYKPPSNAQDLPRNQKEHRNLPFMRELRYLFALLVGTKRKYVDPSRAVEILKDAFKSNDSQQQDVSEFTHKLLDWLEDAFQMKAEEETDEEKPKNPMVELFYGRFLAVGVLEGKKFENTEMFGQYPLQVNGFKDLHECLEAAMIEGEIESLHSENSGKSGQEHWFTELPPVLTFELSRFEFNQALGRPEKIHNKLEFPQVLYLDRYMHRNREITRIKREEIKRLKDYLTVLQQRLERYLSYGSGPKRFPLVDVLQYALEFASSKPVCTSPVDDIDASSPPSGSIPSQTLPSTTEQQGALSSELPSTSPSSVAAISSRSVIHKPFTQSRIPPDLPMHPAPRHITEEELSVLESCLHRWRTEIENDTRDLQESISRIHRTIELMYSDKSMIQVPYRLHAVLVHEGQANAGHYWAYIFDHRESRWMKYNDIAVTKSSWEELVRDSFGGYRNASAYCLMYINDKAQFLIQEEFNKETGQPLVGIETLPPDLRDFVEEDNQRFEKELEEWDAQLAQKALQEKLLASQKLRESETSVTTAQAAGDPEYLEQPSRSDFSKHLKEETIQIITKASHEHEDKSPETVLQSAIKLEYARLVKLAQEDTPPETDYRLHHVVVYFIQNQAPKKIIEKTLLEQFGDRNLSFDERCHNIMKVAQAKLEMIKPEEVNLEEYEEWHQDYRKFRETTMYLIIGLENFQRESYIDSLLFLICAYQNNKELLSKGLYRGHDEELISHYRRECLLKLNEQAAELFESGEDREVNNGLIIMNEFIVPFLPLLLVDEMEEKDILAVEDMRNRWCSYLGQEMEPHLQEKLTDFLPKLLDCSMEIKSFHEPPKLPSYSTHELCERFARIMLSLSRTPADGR
In short: as §1

USP28 = biological target: T4, USP28 (UniProt Q96RU2)
T4 sequence (whole entry): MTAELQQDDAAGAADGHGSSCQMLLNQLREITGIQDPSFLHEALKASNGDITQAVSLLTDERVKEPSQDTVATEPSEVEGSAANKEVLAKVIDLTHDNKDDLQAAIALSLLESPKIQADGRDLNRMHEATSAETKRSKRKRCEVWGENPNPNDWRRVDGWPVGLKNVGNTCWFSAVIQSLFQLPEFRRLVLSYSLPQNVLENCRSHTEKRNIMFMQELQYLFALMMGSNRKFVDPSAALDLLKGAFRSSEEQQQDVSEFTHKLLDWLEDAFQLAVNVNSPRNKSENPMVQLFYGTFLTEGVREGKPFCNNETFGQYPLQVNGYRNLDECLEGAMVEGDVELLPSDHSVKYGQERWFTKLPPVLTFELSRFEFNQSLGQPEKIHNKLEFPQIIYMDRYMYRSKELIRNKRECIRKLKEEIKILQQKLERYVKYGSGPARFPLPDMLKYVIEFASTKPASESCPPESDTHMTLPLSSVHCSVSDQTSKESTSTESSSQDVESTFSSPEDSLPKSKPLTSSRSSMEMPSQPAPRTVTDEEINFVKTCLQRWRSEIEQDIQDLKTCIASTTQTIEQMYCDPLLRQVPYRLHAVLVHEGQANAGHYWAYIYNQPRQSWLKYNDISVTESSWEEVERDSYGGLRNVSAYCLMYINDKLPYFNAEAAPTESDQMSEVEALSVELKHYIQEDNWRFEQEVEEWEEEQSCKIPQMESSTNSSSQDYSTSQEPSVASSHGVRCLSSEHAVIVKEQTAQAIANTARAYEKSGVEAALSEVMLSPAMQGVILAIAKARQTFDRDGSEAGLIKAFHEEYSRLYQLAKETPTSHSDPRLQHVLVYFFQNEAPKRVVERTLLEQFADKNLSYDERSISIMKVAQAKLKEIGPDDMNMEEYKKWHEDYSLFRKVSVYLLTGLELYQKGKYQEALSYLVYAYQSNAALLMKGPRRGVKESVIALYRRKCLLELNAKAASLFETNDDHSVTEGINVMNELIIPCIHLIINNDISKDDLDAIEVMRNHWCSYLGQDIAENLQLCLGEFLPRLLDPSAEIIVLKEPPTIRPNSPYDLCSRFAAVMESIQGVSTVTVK
In short: as §1

Measured: log2 ratio of Biotin-Ahx-Ub-VS probe labelling

Chain of USP24 (Q9UPU5 whole entry): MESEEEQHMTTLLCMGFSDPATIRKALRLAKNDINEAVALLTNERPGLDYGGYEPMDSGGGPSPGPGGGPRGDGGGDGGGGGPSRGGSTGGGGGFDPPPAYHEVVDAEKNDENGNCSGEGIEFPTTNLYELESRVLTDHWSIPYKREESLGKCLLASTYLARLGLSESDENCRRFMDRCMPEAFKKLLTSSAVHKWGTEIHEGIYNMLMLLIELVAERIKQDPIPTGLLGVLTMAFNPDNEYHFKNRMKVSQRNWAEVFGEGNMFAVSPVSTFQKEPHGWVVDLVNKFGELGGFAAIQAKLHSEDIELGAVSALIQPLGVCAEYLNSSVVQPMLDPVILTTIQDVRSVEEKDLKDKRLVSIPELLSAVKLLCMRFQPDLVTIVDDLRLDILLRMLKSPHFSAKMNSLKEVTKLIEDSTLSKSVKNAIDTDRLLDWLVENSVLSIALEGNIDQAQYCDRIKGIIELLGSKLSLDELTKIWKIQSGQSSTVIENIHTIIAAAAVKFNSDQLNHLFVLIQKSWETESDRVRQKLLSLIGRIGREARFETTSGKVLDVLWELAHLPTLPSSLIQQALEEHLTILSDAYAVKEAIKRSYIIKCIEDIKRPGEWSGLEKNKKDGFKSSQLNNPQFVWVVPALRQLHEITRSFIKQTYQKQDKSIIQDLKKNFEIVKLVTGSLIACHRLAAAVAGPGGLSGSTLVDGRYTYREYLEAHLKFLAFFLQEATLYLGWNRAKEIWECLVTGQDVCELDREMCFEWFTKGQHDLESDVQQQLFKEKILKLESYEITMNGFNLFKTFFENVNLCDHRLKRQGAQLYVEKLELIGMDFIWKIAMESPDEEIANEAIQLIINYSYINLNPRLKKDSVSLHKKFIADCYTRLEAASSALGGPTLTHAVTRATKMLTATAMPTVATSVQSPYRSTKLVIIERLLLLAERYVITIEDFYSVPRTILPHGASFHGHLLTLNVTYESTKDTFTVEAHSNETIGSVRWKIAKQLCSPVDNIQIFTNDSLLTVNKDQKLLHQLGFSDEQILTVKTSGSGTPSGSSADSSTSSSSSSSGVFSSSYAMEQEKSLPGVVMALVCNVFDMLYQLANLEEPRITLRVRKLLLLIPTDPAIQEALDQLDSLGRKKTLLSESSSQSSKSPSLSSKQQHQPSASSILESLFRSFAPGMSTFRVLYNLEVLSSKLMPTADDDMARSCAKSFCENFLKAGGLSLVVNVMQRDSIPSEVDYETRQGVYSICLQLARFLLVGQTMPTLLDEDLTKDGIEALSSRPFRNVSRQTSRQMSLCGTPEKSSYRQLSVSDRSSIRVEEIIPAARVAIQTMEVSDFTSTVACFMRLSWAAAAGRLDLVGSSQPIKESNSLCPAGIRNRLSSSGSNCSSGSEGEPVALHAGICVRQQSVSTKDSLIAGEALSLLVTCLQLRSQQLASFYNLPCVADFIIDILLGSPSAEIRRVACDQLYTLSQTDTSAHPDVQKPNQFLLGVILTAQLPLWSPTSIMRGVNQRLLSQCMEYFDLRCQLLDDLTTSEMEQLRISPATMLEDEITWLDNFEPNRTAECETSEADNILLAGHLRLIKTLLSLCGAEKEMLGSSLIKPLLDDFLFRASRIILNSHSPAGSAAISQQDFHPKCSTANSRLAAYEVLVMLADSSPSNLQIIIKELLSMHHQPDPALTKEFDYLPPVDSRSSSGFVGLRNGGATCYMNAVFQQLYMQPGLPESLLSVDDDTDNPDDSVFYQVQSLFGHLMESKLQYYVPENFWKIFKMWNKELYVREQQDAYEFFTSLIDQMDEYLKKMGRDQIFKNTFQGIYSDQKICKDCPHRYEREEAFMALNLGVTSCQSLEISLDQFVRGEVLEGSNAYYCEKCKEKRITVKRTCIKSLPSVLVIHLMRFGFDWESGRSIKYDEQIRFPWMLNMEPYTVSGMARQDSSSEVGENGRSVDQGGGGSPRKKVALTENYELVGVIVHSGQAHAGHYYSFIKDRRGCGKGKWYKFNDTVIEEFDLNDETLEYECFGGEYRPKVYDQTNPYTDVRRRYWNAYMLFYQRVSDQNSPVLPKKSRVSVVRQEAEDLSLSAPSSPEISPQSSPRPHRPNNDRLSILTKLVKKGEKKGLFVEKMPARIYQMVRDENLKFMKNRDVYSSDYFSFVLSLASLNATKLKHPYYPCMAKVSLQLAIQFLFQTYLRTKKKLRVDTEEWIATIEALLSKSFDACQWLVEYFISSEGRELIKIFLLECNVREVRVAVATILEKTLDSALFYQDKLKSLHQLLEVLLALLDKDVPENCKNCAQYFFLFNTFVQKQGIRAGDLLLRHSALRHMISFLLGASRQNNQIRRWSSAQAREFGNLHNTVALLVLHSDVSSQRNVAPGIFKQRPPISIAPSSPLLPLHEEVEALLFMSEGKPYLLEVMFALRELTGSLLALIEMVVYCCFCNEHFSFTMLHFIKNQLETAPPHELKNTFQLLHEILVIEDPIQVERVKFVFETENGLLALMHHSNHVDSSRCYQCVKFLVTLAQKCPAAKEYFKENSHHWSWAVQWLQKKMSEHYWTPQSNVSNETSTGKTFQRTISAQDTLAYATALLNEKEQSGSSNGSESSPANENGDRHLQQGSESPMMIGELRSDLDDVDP

CC(NC(=O)CCl)c1ccc2[nH]ncc2c1 (stereo not given)
inactive: USP19 -0.529 | USP22 0.0735 | USP24 -0.886 | USP25 -0.509 | USP28 -0.901
